Bioassay records deposited in PubChem BioAssay by several laboratories.
aSyn UTR inh: MLPCN primary screen, SNCA 5' untranslated region; alpha-synuclein 5'UTR reporter, inhibitor activity; inhibition, % (tested at 7.5 µM); 300,000 tested, 0.82% active; AID 1813; in the data active = inhibition above about 60%;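 note: H4 neuroglioblastoma cells stably carrying SNCA 5'UTR luciferase fusion; 0% = DMSO wells and 100% = positive control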
APP transl inh: APP translation inhibition. inhibition, % at 2 µM. 190,000 tested, 0.82% active. SH-SY5Y APP 5'UTR-luciferase reporter, luminescence;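 active = inhibition above a set limit, derived from the sample mean plus 3 SD, cut at about 45% in these data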
KLF5 inhibitor: inhibitors of KLF5 expression; 290,000 tested, 0.23% active; DLD-1 KLF5 promoter-luciferase reporter, luminescence; inhibition, % at 5 µM;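 active = inhibition above a per-plate limit of that plate's mean compound inhibition plus 3 SD, cut at about 60% in these data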;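 note: 0% = DMSO wells and 100% = LY294002 at 200 µM; higher means less KLF5 promoter-driven luciferase light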
BaF3 tox: counter-screen for JAK2V617F inhibitors: parental Ba/F3 viability inhibitors | CellTiter-Glo ATP luminescence | inhibition, % at 5.6 µM | 220,000 tested, 1.1% active | AID 1486;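 active = inhibition above a per-campaign cutoff, the mean inhibition of all tested compounds plus 3 SD, cut at about 27% in these data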;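 note: 0% = DMSO wells and 100% = JAK Inhibitor I control wells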
IEC-6 tox: counter-screen for KLF5 inhibitors: cytotoxicity in IEC-6 cells; IEC-6 cytotoxicity, luminescence viability; inhibition, % at 5 µM; 290,000 tested, 0.78% active; AID 1825;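 note: 0% = plate median of test compound wells and 100% = cytotoxic reference compound wells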
Ba/F3 V617F tox: loss of viability in JAK2V617F-driven Ba/F3 cells | Ba/F3 EpoR-JAK2V617F viability, ATP luminescence | inhibition, % at 5.6 µM | 220,000 tested, 1.1% active | AID 1446;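 active = inhibition above the campaign mean plus 3 SD over all tested compounds, cut at about 24% in these data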;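 note: cytokine-independent growth of Ba/F3 cells driven by EpoR plus mutant JAK2; 0% = DMSO-treated cells and 100% = JAK inhibitor I control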
IEC-6 cytotox cf: IEC-6 cytotoxicity, confirmation assay; shares compounds with IEC-6 tox; IEC-6 rat intestinal epithelial viability, luminescence; inhibition, % at 5 µM; 1,900 tested, 63% active; AID 1907;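 note: 0% = vehicle and 100% = reference cytotoxic drug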
* = called active by the depositor. This is a sample that favours compounds with a hit; in the whole collection about 2.1% have one here. Cut-off read from the data, not from the text of the source, unless noted: active = inhibition above about 22%; inactive = the rest.

`Cc1ccc(C)c(-n2nnnc2SCC(=O)NNC(=O)c2ccco2)c1` gave aSyn UTR inh 17.0, APP transl inh -14.1, KLF5 inhibitor -18.2, BaF3 tox 1.8, IEC-6 tox 5.3 and Ba/F3 V617F tox 2.4.
Screening N=C(N)N=Nc1c(O)[nH]c2ccc(Br)cc12 returned aSyn UTR inh 6.2, APP transl inh -11.4, KLF5 inhibitor 19.0, BaF3 tox 5.0, IEC-6 tox 3.5 and Ba/F3 V617F tox 5.9.
For COc1ccccc1N1CCN(C2CC(=O)N(C)C2=O)CC1 (stereo unspecified) the results were aSyn UTR inh 10.5, APP transl inh -5.6, KLF5 inhibitor -36.5, BaF3 tox 3.6, IEC-6 tox -3.9 and Ba/F3 V617F tox 0.5.
Screening COc1ccc(/C=N\NC(=O)c2sccc2C)cc1Cn1nc(C)cc1C returned aSyn UTR inh -29.7, KLF5 inhibitor -17.1, IEC-6 tox 45.5* and IEC-6 cytotox cf 24.5*.
Screening Cc1cccc(C(=O)NC(C(=O)Nc2nc(-c3ccccn3)cs2)C(C)C)c1 (stereo unspecified) returned aSyn UTR inh 81.4*, APP transl inh -7.0, KLF5 inhibitor 26.0, BaF3 tox 4.6, IEC-6 tox 48.9*, Ba/F3 V617F tox 8.1 and IEC-6 cytotox cf 42.1*.
`O=[N+]([O-])c1ccc(N=Nc2ncc[nH]2)cc1` gave aSyn UTR inh -95.6, KLF5 inhibitor -4.2, IEC-6 tox 80.8* and IEC-6 cytotox cf 13.3.
For Cc1cccc(N2CCN(S(=O)(=O)c3cc(-c4cc(C)no4)ccc3C)CC2C)c1 (stereo unspecified) the results were aSyn UTR inh 11.4, KLF5 inhibitor 30.4, IEC-6 tox 49.5* and IEC-6 cytotox cf 32.4*.
COc1ccc(-c2c(C)nn3c(N4CCC(C(=O)NCCN(C)C)CC4)cc(C)nc23)cc1OC was read as aSyn UTR inh -15.2, APP transl inh 21.2, KLF5 inhibitor 6.8, BaF3 tox 3.3, IEC-6 tox -5.1 and Ba/F3 V617F tox 0.3.
For C=CCSc1nccc(-c2nn(-c3ccc(C)cc3)ccc2=O)n1 the results were aSyn UTR inh 60.8, APP transl inh 88.1*, KLF5 inhibitor 20.4, BaF3 tox 46.3*, IEC-6 tox 39.1*, Ba/F3 V617F tox 36.8* and IEC-6 cytotox cf 34.0*.
`OCCN1CCN(c2cc(C(F)(F)F)nc3c(F)cccc23)CC1` gave aSyn UTR inh 19.0, KLF5 inhibitor 0.1, BaF3 tox 4.5, IEC-6 tox 1.5 and Ba/F3 V617F tox -1.5.
For Cn1c(CCN2CCCCC2)nc2cc(NC(=O)COc3ccc(Cl)cc3)ccc21 the results were aSyn UTR inh 0.2, KLF5 inhibitor -2.5 and IEC-6 tox -0.2.
For O=C(CN1C(=O)CCS(=O)(=O)c2ccccc21)Nc1ccccc1F the results were aSyn UTR inh 12.0, KLF5 inhibitor -43.2 and IEC-6 tox -5.2.
`CCCCn1c(N)c(N(CCOC)C(=O)CCCc2nc3ccccc3c(=O)[nH]2)c(=O)[nH]c1=O` gave aSyn UTR inh 13.5.
Screening Cc1ccnc(NC(=O)C2CCCN(S(=O)(=O)c3ccc4[nH]c(=O)ccc4c3)C2)c1 (stereo unspecified) returned aSyn UTR inh 13.8, KLF5 inhibitor -23.2 and IEC-6 tox -9.6.
Screening COc1ccc(/C=N/Nc2nnc(C)n2N)cc1OC returned aSyn UTR inh -22.8, APP transl inh -3.1, KLF5 inhibitor 10.1, BaF3 tox 10.6, IEC-6 tox 101.6*, Ba/F3 V617F tox 6.7 and IEC-6 cytotox cf 4.0.
`CC(C)(C)C(=O)Cn1ncc(Br)c(Br)c1=O` gave aSyn UTR inh -91.9, APP transl inh 93.7*, KLF5 inhibitor -18.6, BaF3 tox -4.9, IEC-6 tox 29.4*, Ba/F3 V617F tox 5.0 and IEC-6 cytotox cf 8.8.
Screening O=C(Nc1nnc(-c2ccc(F)cc2)o1)c1ccc(S(=O)(=O)N2CCOCC2)cc1 returned aSyn UTR inh 38.7, KLF5 inhibitor 59.3, IEC-6 tox 39.9* and IEC-6 cytotox cf 12.6.
`COc1ccc(CCNCc2c(OC)ccc3ccccc23)cc1OC` gave aSyn UTR inh 16.4, KLF5 inhibitor -24.2, IEC-6 tox 25.6* and IEC-6 cytotox cf 4.2.
For O=C(Nc1cc(=O)[nH]c(=O)[nH]1)c1cc(Cl)ccc1Cl the results were aSyn UTR inh -64.9, KLF5 inhibitor 45.1, IEC-6 tox 45.0* and IEC-6 cytotox cf 13.6.
For CCCCOc1ccc(C(=O)NCC(=O)NC2CCC(C)CC2)cc1 (stereo unspecified) the results were aSyn UTR inh -0.8.
CN(C)c1ccc(Nc2cc(Cl)ncn2)cc1 was read as aSyn UTR inh 9.6, KLF5 inhibitor -30.5 and IEC-6 tox 6.7.
`Cc1cccnc1Nc1nc(-c2ccccn2)cs1` gave aSyn UTR inh 50.9, APP transl inh 92.6*, KLF5 inhibitor 11.2, BaF3 tox 76.6*, IEC-6 tox 83.8*, Ba/F3 V617F tox 89.5* and IEC-6 cytotox cf 88.5*.
For CCCCn1c(CN2CCN(c3cccc(Cl)c3)CC2)nc2c1c(=O)[nH]c(=O)n2C the results were aSyn UTR inh 39.2, APP transl inh 84.7*, KLF5 inhibitor 27.2, BaF3 tox 37.8*, IEC-6 tox 44.5*, Ba/F3 V617F tox 47.9* and IEC-6 cytotox cf 40.7*.
`Cc1cnc(NC(=O)C2CC(=O)N(c3cccc(Cl)c3)C2)s1` (stereo unspecified) gave aSyn UTR inh 17.2, KLF5 inhibitor 59.1, IEC-6 tox 72.7* and IEC-6 cytotox cf 33.0*.
CCC(CC)C1C(C#N)=C(N)Oc2n[nH]c(-c3ccccc3)c21 (stereo unspecified) was read as aSyn UTR inh -2.3, KLF5 inhibitor -6.7, BaF3 tox 1.2, IEC-6 tox -0.6 and Ba/F3 V617F tox -3.4.
For COc1cc(/C=N/NC(=O)c2ccc(COc3cc(C)ccc3C(C)C)cc2)cc(OC)c1O the results were aSyn UTR inh 36.5, APP transl inh 14.5, KLF5 inhibitor -33.0, BaF3 tox 1.7, IEC-6 tox 5.1 and Ba/F3 V617F tox -3.5.
Screening Cc1cccc(NC(=S)N2CCC(C(N)=O)(N3CCCCC3)CC2)c1C returned aSyn UTR inh 4.3, APP transl inh -1.2, KLF5 inhibitor -6.1, BaF3 tox -0.8, IEC-6 tox 2.0 and Ba/F3 V617F tox -2.5.
Screening O=C(N/N=C/c1ccccc1)c1cccc2ccccc12 returned aSyn UTR inh -21.9.
COc1cccc2c1OCC(C(=O)O)C2 (stereo unspecified) was read as aSyn UTR inh 16.5, APP transl inh 0.9, KLF5 inhibitor -15.0, BaF3 tox 8.3, IEC-6 tox -5.1 and Ba/F3 V617F tox -0.5.
Cc1ccc(S(=O)(=O)CCC(=O)OCC(=O)NCCc2ccccc2)cc1 was read as aSyn UTR inh -2.3.
`COc1cc(/C=N/NC(=S)NC2CC3C=CC2C3)cc(OC)c1OC` (stereo unspecified) gave aSyn UTR inh 10.2, KLF5 inhibitor -20.8, BaF3 tox -5.9, IEC-6 tox 27.9*, Ba/F3 V617F tox 3.5 and IEC-6 cytotox cf 1.7.
Screening Cc1nc2cc(NC(=O)c3ccc([N+](=O)[O-])s3)ccc2s1 returned aSyn UTR inh 76.5*, KLF5 inhibitor 29.3, IEC-6 tox 30.4* and IEC-6 cytotox cf 19.1.
NC(N)=NC(=S)Nc1ccc(Cl)cc1 was read as aSyn UTR inh -105.8, KLF5 inhibitor -65.3, BaF3 tox -0.9, IEC-6 tox -4.5 and Ba/F3 V617F tox 3.5.
